Drawing on PubChem BioAssay (NCI), this text covers growth for 7 compounds.

Holding throughout (assay): NCI-60 one-dose screen, 48 h (100 = growth as untreated, 0 = no growth, -100 = all killed)
The subject of test [1] is NCI-H23 lung. The conditions noted are these: 10 µM unless noted.
The subject of test [2] is NCI-H226 lung. The conditions noted are these: 10 µM unless noted.
For test [3], the system named is NCI-H322M lung. The conditions noted are these: 10 µM unless noted.
For test [4], the system named is HOP-62 NSCLC. The conditions noted are these: 10 µM unless noted.
In test [5] the test system is NCI-H460 lung. The conditions noted are these: 10 µM unless noted.
Test [6] deals with HOP-92 NSCLC. The conditions noted are these: 10 µM unless noted.
Test [7] has as its system NCI-H522 lung. The conditions noted are these: 10 µM unless noted.
Test [8] concerns A549/ATCC NSCLC. The conditions noted are these: 10 µM unless noted.
In test [9] the test system is 786-0 renal. The conditions noted are these: 10 µM unless noted.
The subject of test [10] is COLO 205 colon. The conditions noted are these: 10 µM unless noted.
Test [11] deals with DU-145 prostate. The conditions noted are these: 10 µM unless noted.
The test system of test [12] is K-562 leukemia. The conditions noted are these: 10 µM unless noted.
For test [13], the system named is MALME-3M melanoma. The conditions noted are these: 10 µM unless noted.
Test [14] relates to MDA-MB-231 breast. The conditions noted are these: 10 µM unless noted.
Test [15] concerns RXF 393 renal. The conditions noted are these: 10 µM unless noted.
The test system of test [16] is SF-268 CNS. The conditions noted are these: 10 µM unless noted.
The subject of test [17] is SF-295 CNS. The conditions noted are these: 10 µM unless noted.
Test [18] deals with SF-539 CNS. The conditions noted are these: 10 µM unless noted.
Test [19] concerns UACC-257 melanoma. The conditions noted are these: 10 µM.
For test [20], the system named is M14 melanoma. The conditions noted are these: 10 µM unless noted.

This is part of a sample that, as a whole, favours compounds with a hit. Of some 83,000 tested, about 20% had one in any assay.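 Plates (96-well) were seeded with cells, treated with compound at one concentration, and incubated for 48 hours before percent growth was determined.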 Unmarked numbers belong to inactive results. Active and inactive are the calls of the source. How the source made its calls: active means growth percent below 10; inactive means the rest.

For the compound `CCN1C/C(=N\S(=O)(=O)c2ccccc2)N(CC)C1=S`, the growth in test [1] was 94.1%; in [2], 101%; in [3] it was 101%; in [4] it was 105%; in test [5], 108%; in test [6] it was 139%. The growth was 94.3% in [7]; 98.5% in [8]; 96.6% in test [9]; 107% in test [10]; 117% in test [11]; 98.8% in test [12]. The growth is 100% in test [13]; 104% in test [14]; 117% in [15]; 104% in test [16]; 103% in [17]; 102% in test [18]. Further, the growth in test [19] was 97.6%; in test [20], 99%.

With `COc1cc(O)c2c(c1)[C@H]1O[C@@H]1C[C@H](O)[C@H](O)C(=O)/C=C\C[C@H](C)OC2=O`, the growth in test [1] was 25.7%; in [2] it was 37.9%; in test [3] it was 85.7%; in test [4], 68.7%; in [5], 68.1%; in test [6], -8.48% (active). The growth in [7] is 4.82% (active); in test [8], 72.3%; in test [9], 66%; in [10] it was 9.13% (active); in test [11], 55.3%; in [12], 29.9%. The growth in test [13] was -24.1% (active); in [14] it was 48.7%; in test [15] it was 8.74% (active); in [16] it was 74.4%; in test [17], 81.7%; in [18], 61.7%. For the same compound, in test [20], the growth was 9.43% (active).

For `C#CCOc1ccc(C(Nc2ccc(Cl)cc2)c2nnnn2C2CCCCC2)cc1` (stereo unspecified), the growth was 91.7% in test [1]; 88.4% in [2]; 93.6% in test [3]; 83.4% in [4]; 83.1% in test [5]; 81.8% in [6]. Further, the growth in test [7] is 81%; in [8], 78.8%; in test [9] it was 92.5%; in test [10] it was 97.9%; in test [11], 93.8%; in [12], 82.2%. For the same compound, the growth in [13] is 98.8%; in [14], 76.9%; in test [15] it was 87%; in [16], 80.2%; in [17], 74.5%; in test [18], 98.6%. Also, the results for the growth in [19] and in test [20] were 86.2% and 99.4%, respectively.

Turning to `COC1=C(c2ccccc2)C(=O)C(OC)=C(c2ccccc2)C1=O`, the growth in test [1] was 100%; in test [2] it was 95.5%; in test [3], 106%; in test [4], 89.9%; in [5] it was 106%; in test [6], 97.6%. In addition, the growth in test [7] was 83.8%; in test [8], 74.3%; in test [9], 99.2%; in [10], 108%; in test [11], 117%; in [12], 77.2%. The growth in test [13] is 112%; in test [14], 94.5%; in test [15], 106%; in test [16] it was 106%; in test [17], 100%; in [18], 102%. For the same compound, in test [20], the growth was 98.9%.

For the compound `O=c1c2c(O)cccc2oc2c3c(cc(O)c12)O[C@H]1OC=C[C@@H]31`, the growth in test [1] was 59.9%; in [2] it was 88.7%; in test [3], 88.4%; in test [4] it was 82.4%; in test [5], 73.5%; in test [6] it was 88.7%. Further, the growth was 79.9% in [7]; 61% in test [8]; 98.9% in test [9]; 75.1% in test [10]; 98% in test [11]; 96.2% in test [12]. Besides, the growth in test [13] was 95.2%; in test [14] it was 83.2%; in [15], 99.1%; in test [16], 94.7%; in test [17] it was 89.5%; in [18], 98.4%. For the same compound, the growth in test [20] is 101%.

Consider `Cc1cc(O)c(=O)cc2c1C[C@H]1CC(C)(C)/C=C/C[C@]3(C)Oc4cc(=O)c(O)cc(C)c4C[C@H]3C[C@H](O)[C@@]1(C)O2`, for which the growth in [1] is -10.9% (active); in [2], 14.7%; in test [3], 16%; in [4] it was -12.4% (active); in test [5] it was 0.132% (active); in test [6], -16.1% (active). The growth in test [7] was -26.9% (active); in test [8] it was -0.223% (active); in [9], -24.3% (active); in test [10], -10.3% (active); in [11], 16.1%; in test [12] it was -42.7% (active). In addition, the growth in test [13] was -8.22% (active); in test [14] it was 17.4%; in [15], 5.24% (active); in test [16] it was 16.6%; in [17], 4.92% (active); in test [18] it was 7.55% (active). In addition, in test [20], the growth is -25.9% (active).

Regarding `CC(=O)Nc1ccc(NC(=O)Nc2cccc(-c3nc(-c4ccc(NC(=O)c5cccs5)cc4Cl)no3)c2)cc1C(F)(F)F`, the growth in [1] was -60.2% (active); in test [2], -41.2% (active); in [3], -8.96% (active); in test [4], -74.8% (active); in test [5], -59.4% (active); in [6], -46.8% (active). Further, the growth is -39.6% (active) in test [7]; -27.1% (active) in test [8]; -43.4% (active) in [9]; -64.4% (active) in [10]; -15.4% (active) in [11]; 1.01% (active) in test [12]. Besides, the growth in test [13] is -84.3% (active); in test [14], -60.6% (active); in test [15], -85% (active); in [16] it was -38.8% (active); in [17] it was -62.9% (active); in [18], -87.5% (active). Also, the growth is -58.4% (active) in test [19] and -59.2% (active) in test [20].
